An excerpt weighted towards active compounds, which were near 2.1% of everything screened.
YB-1 expr inh: YB-1 expression inhibition; U2OS, qRT-PCR YB-1 vs CDIP delta delta Cp, 16 h; hits give high values; zero = DMSO, each unit about twofold; delta delta Cp (YB-1 minus CDIP) (no concentration beside the values); actives 0.37% (n = 30,000); AID 434959;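 active = delta delta Cp rounded down to an integer at or above 3, about 3 SD of DMSO wells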;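 note: higher means less YB-1 transcript or more CDIP transcript relative to DMSO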
U2OS ROS induce: raises reactive oxygen species in U2OS cancer cells. ROS induction (% of piperlongumine), % at 10 µM. U2OS ROS induction, H2DCF-DA fluorescence. actives 2% (n = 46,000); in the data active = ROS induction above about 79%, passing the limit was not always enough;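 note: 0% = DMSO vehicle median and 100% = reference compound median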
Starred values were filed as active, the others as inactive; . = no result given.

SMILES | YB-1 expr inh | U2OS ROS induce
CCOC(=O)c1ccc(-n2c(C)cc(/C=N/O)c2C)cc1 | . | -9.5
C[C@@H]1CN([C@H](C)CO)C(=O)c2cccc(NC(=O)c3ccc(-c4nccs4)cc3)c2O[C@H]1CN(C)Cc1ccc(C(F)(F)F)cc1 | 0.202 | 105.3*
Cn1ccnc1Sc1cnc(SCc2ccc(Cl)cc2)nc1-c1ccccc1 | . | 7.4
Cn1c(=Nc2ccccc2C(=O)O)ccc2ccccc21 | . | 9.0
CCC1CCc2nc3sc(C(=O)Nc4cc(Cl)ccc4OC)c(N)c3cc2C1 (stereo unspecified) | . | 23.5
CC1C[C@@]23CC4C(C)(C)[C@@]5(C[C@]4(CN2C1=O)N(C)C3=O)C(=O)Nc1c5ccc2c1C(=O)CC(C)(C)O2 (stereo partly specified) | -0.183 | -1.0
C[C@H](CO)N1C[C@H](C)[C@H](CN(C)S(C)(=O)=O)Oc2ccc(NC(=O)Nc3ccc4c(c3)OCO4)cc2CC1=O | -0.222 | -5.9
COC(=O)c1ccccc1NC(=O)CSc1nnc(-c2ccccc2O)n1-c1ccccc1 | . | 16.0
COc1ccc(S(=O)(=O)N2CCOCC2)cc1C(=O)Nc1ccc(S(=O)(=O)C(F)F)cc1 | . | 10.8
C[C@H](CO)N1C[C@H](C)[C@@H](CN(C)Cc2ccc(-c3ccccc3)cc2)Oc2c(NC(=O)C3CCOCC3)cccc2C1=O | 0.262 | 26.4
CC1CCCCC1NC(=O)c1cnn2c(C(F)(F)F)cc(-c3ccccc3)nc12 (stereo unspecified) | . | 134.1*
C[C@@H]1CN([C@H](C)CO)C(=O)CCCn2cc(nn2)CO[C@@H]1CN(C)S(=O)(=O)c1cccs1 | -0.342 | 89.1*
C[C@H](CO)N1C[C@H](C)[C@H](CN(C)Cc2ccc(F)cc2)Oc2ncc(-c3cccc(C(F)(F)F)c3)cc2C1=O | -0.374 | 77.1*
Cc1nnc(NCCc2ccccc2)[nH]c1=O | . | -6.4
O=C1/C(=C\c2c[nH]c3ccccc23)C(c2ccccc2)Oc2ccccc21 (stereo unspecified) | -0.102 | 28.6
CC1=C(c2ccc(C)cc2)S(=O)(=O)NC1=NCc1ccccn1 | . | 17.3
COc1ccccc1OCC(=O)Nc1cccc(-c2nnc(-c3ccccc3)o2)c1 | . | -2.4
C[C@@H]1CN([C@@H](C)CO)C(=O)c2cc(NC(=O)Nc3ccc4c(c3)OCO4)ccc2O[C@@H]1CN(C)C(=O)Nc1ccc(C(F)(F)F)cc1 | 0.338 | 227.2*
Cc1ccccc1N1C(=O)NC(=O)/C(=C\c2cn(CC(=O)N3CCOCC3)c3ccccc23)C1=O | . | 117.0*
Cc1c(C(=O)NCc2cccc(Cl)c2)oc2ccc3c(c12)C(=O)CC(C)(C)O3 | . | -2.2
CC(C)C(=O)NC1CCCCCCCCCCC1 | . | 3.9
Cc1ccnc(N=Cc2c(C)[nH]n(-c3ccccc3)c2=O)c1 | 0.276 | 67.9
C[C@H]1CN([C@@H](C)CO)C(=O)Cc2cc(NC(=O)Cc3cn(C)c4ccccc34)ccc2O[C@H]1CN(C)CC1CCCCC1 | 0.38 | 10.8
CCOC(=O)c1cnn(C(=O)c2c(C)nc3ccccn23)c1N | . | 29.2
Cc1cc2c(cc1S(=O)(=O)N1CCc3ccccc31)OCC(=O)N2 | . | 17.8
SMILES | YB-1 expr inh | U2OS ROS induce
c1ccc2sc(NC3=NCN(C4CCCCCC4)CN3)nc2c1 | 0.359 | 100.4*
C=CCN1Cc2ccccc2[C@H]2OC(c3ccc(OCCCO)cc3)=N[C@@]2(CCS(=O)(=O)c2ccccc2)C1=O | -0.083 | 113.0*
Cc1ccc2nc(Nc3nc(CSc4nnc(C)s4)cc(=O)[nH]3)nc(C)c2c1 | . | 49.2
C[C@H]1CN([C@@H](C)CO)C(=O)Cc2cc(NS(=O)(=O)c3ccc(F)cc3)ccc2O[C@H]1CN(C)S(=O)(=O)c1ccccc1 | -0.51 | 106.2*
O=C(CN1N=C(c2ccccc2)CCC1=O)NC1CC1 | . | -1.2
Cc1ccc(Nc2nnc(-c3ccc(C)c(S(=O)(=O)NCC4CCCO4)c3)c3ccccc23)cc1 (stereo unspecified) | -0.315 | 216.0*
Cc1ccc(C(=O)COC(=O)C2c3ccccc3Oc3ccccc32)cc1C | . | 1.9
C[C@H]1CN([C@@H](C)CO)C(=O)c2cccc(NC(=O)CCCCCC(=O)Nc3ccccc3N)c2O[C@@H]1CN(C)Cc1ccc(-c2ccccc2)cc1 | -0.156 | 90.6*
C=C(CO)C(=O)O[C@H]1C[C@H]2C(=C)C[C@H](OC(=O)C(=C)CO)[C@H]3C(=C)C(=O)O[C@@H]3[C@H]2C1=C | 0.45 | 115.3*
C[C@@H]1CN([C@H](C)CO)C(=O)Cc2cc(NC(=O)Cc3cn(C)c4ccccc34)ccc2O[C@@H]1CN(C)CC1CC1 | -0.349 | 123.8*
COc1ccc(-n2c(C)nnc2SCC(=O)Nc2cccc(C(F)(F)F)c2)cc1 | . | 1.6
O=C(NCc1ccccn1)c1cc2nc(-c3ccccc3)cc(-c3ccccc3)n2n1 | . | 141.4*
COc1ccc(-c2nnc(SCC(=O)c3cccc([N+](=O)[O-])c3)n2C)cc1 | . | 15.4
CC(=O)c1ccc(NC(=O)c2ccc(CSc3nc4ccc([N+](=O)[O-])cc4s3)cc2)cc1 | . | 0.0
COc1ccc(S(=O)(=O)N(C)CC(=O)Nc2ccccc2OC)cc1Cl | . | -11.5
CN1CCN(c2ccccc2NS(=O)(=O)c2ccc3c(c2)SCC(=O)N3)CC1 | . | 6.1
O=C1O[C@@H](c2ccccc2)[C@@H](c2ccccc2)N2[C@@H](c3ccccc3OCCO)[C@]3(C(=O)Nc4ccc(C#CCCO)cc43)[C@@H](C(=O)N3CCCCCCC3)[C@H]12 | -0.11 | 220.7*
C[C@@H]1CCCCO[C@@H](CN(C)C(=O)C2CCCCC2)[C@@H](C)CN([C@H](C)CO)C(=O)c2cc(NS(C)(=O)=O)ccc2O1 | 0.42 | 90.7*
Cn1c(Cc2cccc3ccccc23)nnc1SCc1ccccc1C#N | . | 0.1
NC(=O)C1CCN(C(=O)Cn2ncc3c4ccccc4n(Cc4ccc(F)cc4)c3c2=O)CC1 | . | -0.7
c1cncc(-c2noc(-c3cccs3)n2)c1 | . | 0.1
Cc1cccc(-c2nsc(SCC(=O)OCc3ccccc3)n2)c1 | . | -5.9
COc1cc(NC(=O)Cn2nnc(-c3ccccc3Cl)n2)cc(OC)c1OC | . | 0.9
COc1cc(C(=O)NCCC(=O)N2CCN(C)CC2)cc(OC)c1OC | . | 4.0
[N-]=[N+]=NCc1ccccc1C[C@]1(C(=O)NCC(O)CO)N=C(c2ccc(OCCCO)cc2)O[C@H]1c1ccccc1 (stereo partly specified) | 0.601 | 59.9
COc1ccccc1Nc1ncnc2c1cnn2-c1ccccc1 | . | 36.4
